{"source": "PubChem BioAssay AID1508600", "about": "(Functional Genomics Laboratory (NCATS/FGL), 2020)", "note": "The campaign covered roughly 53,000 sequences. About 3,700 (7%) were called active.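 The calls were made as follows: active = gene knockdowns whose robust z-score for IL-1 alpha signal is at least 2 or at most -2, so actives lie on both sides; inactive = the rest.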 The sample as a whole holds a higher share of actives than the screen did.", "data": [{"assay": "Components of the Cytosolic LPS Sensing Pathway: Gene Identification via Genome-wide siRNA Screen;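 also: robust z of the log signal after scaling to non-targeting control siRNA wells of the plate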", "details": "RAW264.7 macrophages, IL-1a HTRF, actives lie on both sides, screened at 100 nM (by protocol), cells primed 5 h with Pam3CSK4 first", "summary_of_the_method": "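RAW264.7 mouse macrophages reverse-transfected with single siRNAs (100 nM final) for 48h, primed with Pam3CSK4 for 5 hours, then transfected with LipidA for 24 hour. Supernatant IL-1a read by HTRF; values normalized to negative-control median, log-transformed robust z-scores.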", "values": [{"sequence": "GGAGAAUUAACUGUUCCUCTT against Kcnmb2", "z-score": "2.23 (active)"}, {"sequence": "GGUCACCACUCCAUAUUCUTT against Vsir", "z-score": "-0.561 (inactive)"}, {"sequence": "GCUCUCAUACACGGUGGAATT against Ros1", "z-score": "-0.272 (inactive)"}, {"sequence": "CCAUUCUACGAGAAUUGUATT against Dync1i2", "z-score": "-0.326 (inactive)"}, {"sequence": "CGGAAAAUCCUGCCUCCCUTT against S100pbp", "z-score": "-0.36 (inactive)"}, {"sequence": "GGAAUGCAAUGACAAAUGATT against Kank3", "z-score": "0.198 (inactive)"}, {"sequence": "GGUUUAUUGUAAUGGCUAATT against Olfr1271", "z-score": "0.452 (inactive)"}, {"sequence": "CCACUUUCACAUGAAGUUATT against Eif2s3x", "z-score": "-0.7 (inactive)"}, {"sequence": "GCCACCAAGUACUUUGGUUTT against Vmn1r76", "z-score": "1.34 (inactive)"}, {"sequence": "GCCGAGCUCAAUGUGGGUATT against Bsn", "z-score": "1.11 (inactive)"}, {"sequence": "GGAACAUUGAAAGGAUUAATT against Smc3", "z-score": "-1.9 (inactive)"}, {"sequence": "CCUAGUAAUCAGUUUGAAUTT against Ak4", "z-score": "1.17 (inactive)"}, {"sequence": "GGCACAUCUCCCUAACACUTT against Mvb12b", "z-score": "-2.02 (active)"}, {"sequence": "GCUUGAUUUUUGACAGAGATT against Mdh1b", "z-score": "1.48 (inactive)"}, {"sequence": "GGAUUCUGAAGUGUAAAGATT against Icos", "z-score": "-0.764 (inactive)"}, {"sequence": "CGACUACAAUGGGCUCAAGTT against Kifc3", "z-score": "-2.1 (active)"}, {"sequence": "GGAGAACGUGGUACAAAGUTT against Sncg", "z-score": "-1.27 (inactive)"}, {"sequence": "GGCUAUGGAGUUCACCACATT against Krtap5-5", "z-score": "-2.66 (active)"}, {"sequence": "CCAUCUGGACUUCAGUUUUTT against Rap1gap2", "z-score": "0.901 (inactive)"}, {"sequence": "GGAAGACAAUCGCUGCGUGTT against Tet3", "z-score": "0.927 (inactive)"}, {"sequence": "GGUCAGGUCUUUUUAUACATT against Zfp354a", "z-score": "2.56 (active)"}, {"sequence": "GCUGAUGGACUCAAGAAAGTT against Zbed5", "z-score": "-0.805 (inactive)"}, {"sequence": "GCGACUUCAGAUUUCAUUATT against Srsf2", "z-score": "-0.439 (inactive)"}, {"sequence": "CCUGUCCUGAUGGUGAAACTT against Serpinb3c", "z-score": "0.619 (inactive)"}, {"sequence": "GCUGGAGUGUCAGUCAUAUTT against Reg4", "z-score": "3.35 (active)"}, {"sequence": "GGGAAGAAGAUGGAAUUUATT against Smoc1", "z-score": "1.22 (inactive)"}, {"sequence": "GGAACCUACCUCACCUUUGTT against Fscn3", "z-score": "-0.749 (inactive)"}, {"sequence": "GGUCAUAGCAUCUACGGCUTT against Gm4793", "z-score": "-0.11 (inactive)"}, {"sequence": "GGCUCAAAUACAGGAAAUUTT against Tmem45b", "z-score": "0.498 (inactive)"}, {"sequence": "GAUGCCUUUUAUGGGUGCATT against Olfr61", "z-score": "0.0552 (inactive)"}, {"sequence": "CCUUCCUGUUGUCAUGAGATT against Eipr1", "z-score": "-0.868 (inactive)"}, {"sequence": "GCUGAGACUUCGAGCCUAUTT against Polr2c", "z-score": "-0.976 (inactive)"}, {"sequence": "GGACUCCUCCCAAGACGAATT against Avil", "z-score": "-0.118 (inactive)"}, {"sequence": "GGAAGAAAACACCAUUUUUTT against Irf6", "z-score": "3.12 (active)"}, {"sequence": "GGUACCUCUUCUCCUAAAGTT against Vps16", "z-score": "0.106 (inactive)"}, {"sequence": "GGCAGAAAAGAUAGCAUCUTT against Cops4", "z-score": "0.413 (inactive)"}, {"sequence": "GGGUAUGGCAUAAAUGUCCTT against Zpbp", "z-score": "-2.75 (active)"}, {"sequence": "GGCUGGAUACUCAGUGCUATT against Abhd16b", "z-score": "6.41 (active)"}, {"sequence": "GCAUAAGGAUAUAGCAUUATT against Ctla4", "z-score": "-0.72 (inactive)"}, {"sequence": "CCUUCCUUACCUACGUGAGTT against Nup88", "z-score": "1.71 (inactive)"}, {"sequence": "GCUCCUAGGAACUUGGUUATT against Pacsin2", "z-score": "0.687 (inactive)"}, {"sequence": "GGGCAACUGUACGUACCAUTT against Cd93", "z-score": "0.0137 (inactive)"}, {"sequence": "CCACCAGGGAUCGUUAUAATT against Phyh", "z-score": "2.25 (active)"}, {"sequence": "CGGACAAGUGUUUUUCGUUTT against Wwox", "z-score": "0.315 (inactive)"}, {"sequence": "GCCAAAAGGAGGACAUACCTT against Mylk3", "z-score": "1.08 (inactive)"}, {"sequence": "GGCCAUGGUGGCGUGUUAUTT against Egln2", "z-score": "-0.524 (inactive)"}, {"sequence": "GGAUCAGCAACAGUCUCCATT against 1700029M20Rik", "z-score": "-2.01 (active)"}, {"sequence": "CCAAUAAAAGUUGAGAGCUTT against Krt18", "z-score": "-0.272 (inactive)"}, {"sequence": "GAUGUCCUUCACCUUUGCCTT against Atp5d", "z-score": "-1.9 (inactive)"}, {"sequence": "GCCACGAUAAUUCAGGAGUTT against Aurkc", "z-score": "2.27 (active)"}, {"sequence": "GGUUAUAGAUGUAAAGUCUTT against Isg20l2", "z-score": "-0.847 (inactive)"}, {"sequence": "CCAAAACUAGGAAGAAACATT against Olfr716", "z-score": "-2.3 (active)"}, {"sequence": "GCCACUCACCUAGCAAAGATT against Fbrsl1", "z-score": "-1.36 (inactive)"}, {"sequence": "CCUUUGACGGCCAUGAGUATT against Muc6", "z-score": "-1.39 (inactive)"}, {"sequence": "GGAAUGUCUAUCACAAUGGTT against Vmn1r230", "z-score": "1.78 (inactive)"}, {"sequence": "CCCAGACCAUACUACGGAUTT against Calb2", "z-score": "-1.25 (inactive)"}, {"sequence": "CGUUCUUGAGAGUCGAUCATT against Smoc2", "z-score": "-0.19 (inactive)"}, {"sequence": "GGCUAAAAUAAAGAAGAAGTT against Cfap100", "z-score": "0.00546 (inactive)"}, {"sequence": "CCAGUUUCAGAUCAGAUUATT against Zfp747", "z-score": "0.729 (inactive)"}, {"sequence": "GGAGAGAGAUGAAAUUUGATT against Kif26b", "z-score": "1.79 (inactive)"}, {"sequence": "GCUGAGAGUAUCCUUAUUCTT against Fhdc1", "z-score": "0.374 (inactive)"}, {"sequence": "GCAAAUGCGACUUUACACATT against Top1", "z-score": "2.56 (active)"}, {"sequence": "GCGGAAUUGGAAAAUGCCGTT against Hbs1l", "z-score": "0.283 (inactive)"}, {"sequence": "GGACUUUGAAAAAGAUGCATT against Fkbp7", "z-score": "1.21 (inactive)"}, {"sequence": "GGAAAUCCAACUUCUUUCATT against Ebf2", "z-score": "2.7 (active)"}, {"sequence": "GGUAUUACAAGGUCAUAUCTT against Nol12", "z-score": "-0.357 (inactive)"}, {"sequence": "CCUCCCAGUACACUUGAAATT against Cox7a1", "z-score": "0.0752 (inactive)"}, {"sequence": "GGAGCUGUAUGAGAUAGAGTT against Zfp566", "z-score": "4.15 (active)"}, {"sequence": "GGAGUUGGAGAAUGACACGTT against Ift88", "z-score": "1.14 (inactive)"}]}]}
